Screening data from PubChem.
HCMV inh: blocks human cytomegalovirus replication; activity change, negative = inhibition, % at 57.5 µM; HFF cells, HCMV-luciferase reporter, 72 h; active compounds read low; 410,000 tested, 4.5% active; in the data active = activity change below about -60%; inconclusive = no clear call, values can overlap the other calls; inactive = above about -39%; note: % is set by controls: 0 for no effect and ±100 for the full control effect
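Human foreskin fibroblasts infected with luciferase-reporter HCMV at MOI 1 PFU/cell, compounds at two doses. Luciferase measured 72 h post infection; normalized to buffer-only basal and Salinomycin (10uM) controls.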
CHX counter: affects cycloheximide protein synthesis inhibition readout, counter-screen; cell reporter, cycloheximide protein synthesis inhibition counterscreen; max response, %; 300,000 tested, 12% active; AID 2314; in the data active = max response mostly above about 13%, no sharp cut-off; inactive = mostly below about 14%; note: read at 38.3 µM for the half of the compounds with a filed dose; 0% is about no effect
HCV inhibitor: blocks hepatitis C virus; Huh7.5.1 HCVcc-Cre infection, luciferase reporter, 44 h; Potency, µM (top dose mostly 41.8 µM), for the others: at the highest dose activity change, negative = inhibition, most hits filed as inhibitors; 340,000 tested, 3.4% active; note: potency is the fitted concentration of half-maximal effect; % is set by controls: 0 for no effect and ±100 for the full control effect
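Cells (1,000/well) were plated 4 h before compound, then infected with HCVcc-Cre virus (~0.5 moi). After 44 h further culture, infection was read as luciferase luminescence following a 15 min substrate incubation at room temperature.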
Shiga toxin inh: Shiga toxin inhibition; Vero cells, Shiga toxin protein synthesis inhibition reporter; inhibition, % at 38.7 µM; 290,000 tested, 9.2% active; AID 2315; in the data active = inhibition mostly above about 28%, no sharp cut-off; inactive = mostly below about 43%; note: 0% is about no effect
Pf growth 48h: inhibits P. falciparum growth in the first generation, 48 h; P. falciparum luciferase growth in erythrocytes, 48 h; Potency, µM (top dose mostly 28.7 µM), for inactives: at the highest dose activity change, negative = inhibition, most hits filed as inhibitors; 310,000 tested, 5.9% active; note: potency is the fitted concentration of half-maximal effect; % is set by controls: 0 for no effect and ±100 for the full control effect
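A one-generation exposure of luciferase-tagged malaria parasites in RPMI 1640/Albumax erythrocyte culture, 37 C and 5% CO2. Inhibition is inferred from decreased luminescence after adding detection reagent.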
Pf growth 96h: inhibits malaria parasite growth, 96 h; P. falciparum luciferase reporter growth, 96 h; Potency, µM (doses to about 28.7 µM), for the others: top-dose activity change, negative = inhibition, hits mostly inhibitors; 320,000 tested, 6.9% active; note: potency is the fitted concentration of half-maximal effect; % is set by controls: 0 for no effect and ±100 for the full control effect
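Delayed-death screen, second-generation endpoint: infected erythrocytes, 2% hematocrit, 0.05% parasitemia final; 96 hours at 37 C, 5% CO2; luciferase detection reagent; luminescence decrease equals reduced growth.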
* hit, by the source's call; ! = not confirmed by another sample. This is a sample that favours compounds with a hit; in the whole collection about 21% have one here. Unless noted, calls come from the whole dose curve; as a rule, active = well fitted inhibition curve with a large enough effect; inconclusive = small, poorly fitted or top-dose-only effect, or another doubt; inactive = no such curve, though single readings can be large or run the other way.

Screening C=C1c2ccccc2O[C@H](C(=O)OCC)C1OC (mixture of isomers) returned CHX counter -1 and Shiga toxin inh inactive.
Screening Cc1onc(-c2c(Cl)cccc2Cl)c1C(=O)c1ccccc1 returned HCMV inh -10, CHX counter -1, HCV inhibitor -5%, Shiga toxin inh -3, Pf growth 48h -12% and Pf growth 96h inconclusive.
For N#Cc1cccc(C(c2nnnn2C2CCCC2)N2CCC(Cc3ccccc3)CC2)c1 (stereo not drawn) the results were HCMV inh -35, CHX counter -2, HCV inhibitor inconclusive, Shiga toxin inh 14, Pf growth 48h 5.2µM* and Pf growth 96h -18%.
Screening Cc1cccc(C)c1NC(=O)CN(C)C(=O)c1cccc(S(=O)(=O)N2CCN(c3ccc(F)cc3)CC2)c1 returned HCMV inh -87*, HCV inhibitor inconclusive, Pf growth 48h 17µM* and Pf growth 96h inconclusive.
`Cc1ccc(C)c(S(=O)(=O)Nc2ccc(C(=O)N3CCC3)cc2)c1` gave HCMV inh -18, HCV inhibitor 18%, Pf growth 48h 9% and Pf growth 96h 27%.
Screening CCC(CC)c1nnc(NC(=O)COc2ccc3c(c2)OCO3)s1 returned HCMV inh 106, CHX counter -1, HCV inhibitor 8%, Shiga toxin inh 15, Pf growth 48h 7% and Pf growth 96h 44%.
`CCn1cc(C(=O)NCc2ccco2)c(=O)c2cc(S(=O)(=O)N3CCc4ccccc4C3)ccc21` gave HCMV inh 1, CHX counter 2, HCV inhibitor -24%, Shiga toxin inh -10, Pf growth 48h 9.3µM* and Pf growth 96h 5.2µM*.
Screening CC(C)(C)OC(=O)N1CCC(c2c(C(=O)Nc3ccc4c(c3)OCCO4)cnn2-c2ccccc2)CC1 returned HCMV inh 0.
Cc1ccnc(NCc2ccc(Cl)cc2)c1 was read as HCMV inh -17, CHX counter 25*, HCV inhibitor -17%, Shiga toxin inh 49*, Pf growth 48h 12% and Pf growth 96h 166%.
For COc1cccc(C(=O)Nc2ccc3nc(N4CCN(c5ncccn5)CC4)cc(C)c3c2)c1OC the results were CHX counter 14*, HCV inhibitor inconclusive, Shiga toxin inh -2, Pf growth 48h inconclusive and Pf growth 96h inconclusive.
O=C(NCc1ccccc1)C1=C[C@@H](c2csc3ccccc23)C[C@@H](OCc2ccc(CO)cc2)O1 was read as HCMV inh -98*, CHX counter -2, HCV inhibitor inconclusive, Shiga toxin inh 16, Pf growth 48h inconclusive and Pf growth 96h inconclusive.
For COCCNC(=O)c1cnc2sc(N3CCC(C)CC3)nn2c1=O the results were HCMV inh 11.
Screening COc1cc(OC)c2ccc(=O)oc2c1C(CCN1CCCCC1)c1ccc(N(C)C)cc1 (stereo not drawn) returned HCMV inh 55, CHX counter 7, HCV inhibitor 12%, Shiga toxin inh 2, Pf growth 48h inconclusive and Pf growth 96h inconclusive.
NC(=O)c1ccc(CSc2nc3ccccc3s2)cc1 was read as HCMV inh 76, CHX counter 48*, HCV inhibitor 4%, Shiga toxin inh 94*, Pf growth 48h 133% and Pf growth 96h 268%.
Screening Cc1ccc(-c2noc(CCC(=O)NCC3CCCO3)n2)cc1 (stereo not drawn) returned HCMV inh -12, CHX counter -3, HCV inhibitor 7%, Shiga toxin inh 2 and Pf growth 96h 34%.
O=C(Nc1nc(-c2ccc3c(c2)OCCO3)cs1)c1ccc(S(=O)(=O)N2CCCCC2)cc1 was read as HCMV inh -100*, CHX counter -2, HCV inhibitor inconclusive, Shiga toxin inh 3, Pf growth 48h 12µM* and Pf growth 96h inconclusive.
Cn1c(=O)n(CCCOc2ccc(Cl)cc2)c2ccccc21 was read as HCMV inh 21, CHX counter 19*, HCV inhibitor -5%, Shiga toxin inh 4, Pf growth 48h -8% and Pf growth 96h 176%.
`COc1ccc(N2C(=O)NC3CC2(C)Oc2ccc(Cl)cc23)cc1OC` (stereo not drawn) gave HCMV inh -31, CHX counter -3, HCV inhibitor -22%, Shiga toxin inh -1 and Pf growth 48h inconclusive.
Screening CC(Sc1nc(-c2ccccc2)cc(C(F)(F)F)n1)C(=O)N1CCCC1 (stereo not drawn) returned HCMV inh -15, CHX counter -6, HCV inhibitor 3%, Shiga toxin inh -13, Pf growth 48h 3% and Pf growth 96h inconclusive.
CCCCN(CC)CCCNC(=O)c1cn(CC)c2ccc(S(=O)(=O)N3CCc4ccccc4C3)cc2c1=O was read as HCMV inh -60*!, CHX counter -2, HCV inhibitor inconclusive, Shiga toxin inh -13, Pf growth 48h inconclusive and Pf growth 96h inconclusive.
For Cc1ncc(NS(=O)(=O)c2ccc(N)cc2)nc1C the results were HCMV inh -8 and HCV inhibitor -3%.
For O=C1CCS/C(=N\N=C\c2ccc(Cl)cc2Cl)N1 the results were HCMV inh inconclusive, CHX counter 16*, HCV inhibitor 8%, Shiga toxin inh 24, Pf growth 48h -3% and Pf growth 96h -6%.
CCOC(=O)C1(Cc2cccc(Cl)c2)CCCN(C(=O)c2ccco2)C1 (stereo not drawn) was read as HCMV inh 10, CHX counter 16, HCV inhibitor -6%, Shiga toxin inh 64*, Pf growth 48h -15% and Pf growth 96h inconclusive.
Cc1cc(Cl)ccc1NC(=S)NCc1ccc(F)cc1 was read as HCMV inh -22, CHX counter 7, HCV inhibitor 13%, Shiga toxin inh 15, Pf growth 48h inconclusive and Pf growth 96h inconclusive.
`CCCCOC(=O)c1ccc(NC(=O)/C(C#N)=C/c2ccc(C)o2)cc1` gave HCMV inh -1.
Cc1ccc(CCC(=O)Nc2ccc(CC(=O)O)cc2)o1 was read as HCMV inh 104, CHX counter 9, HCV inhibitor 11%, Shiga toxin inh -8, Pf growth 48h -7% and Pf growth 96h -18%.
For COc1ccc(C)cc1NS(=O)(=O)c1ccc2[nH]c(=O)c(=O)[nH]c2c1 the results were HCMV inh 6.
Cc1ccc(Cl)cc1N1CCN(S(=O)(=O)c2ccc3[nH]c4c(c3c2)CCCCC4)CC1 was read as HCMV inh 1.
